Experimental findings from PubChem BioAssay AID738 (SRMLSC, 2007) are described below.

About 4,900 (5%) of roughly 98,000 compounds were called active. The entries come from a sample that favours actives as a whole. Unmarked numbers belong to inactive results. No stated cut-off is given here; in the data, active means inhibition above about 30%; inactive means the rest.

The test is described as follows: yeast control strain growth suppression – counter-screen for post-Golgi transport modulator project, primary screen (AID 738). The conditions noted are these: efflux-deficient yeast background strain, growth absorbance A615, 16 h; at 10 µM; hits give high values.
Take `N#Cc1ccc(Cn2cc(C(=O)c3ccco3)c3ccccc32)cc1`: the inhibition was 38.7% (active).

As for `CCC(=NCCCO)c1c(O)n(-c2ccc(OC)cc2)c(=O)[nH]c1=O`, the inhibition is 3.64%. To `CCCCCCN=C(CC)c1c(O)n(CCCC)c(=O)[nH]c1=O` belongs 36.3% (active); to `Cc1ccc(N(C)C(=O)Oc2cccc3ccc(C)nc23)cc1`, 5.47%. To `CN1CCC(N(C)Cc2cccnc2)CC1` belongs 7.07%; to `CCNc1nc2[nH]c(=O)c3c(c2s1)OC(N)=C(C#N)C3c1cccs1` (stereo not given), 5.65%; to `CC(C)(C)c1ccc(CN2C(=O)CN=C(c3ccccc3)c3ccccc32)cc1`, 33.8% (active). As for `COc1ccccc1-n1c(O)c(C=NC2CC2)c(=O)[nH]c1=O`, the inhibition is 6.8%. Turning to `CCC(=NCc1ccco1)c1c(O)n(Cc2ccccc2)c(=O)[nH]c1=O`, the inhibition was 15.9%. As for `COc1ccc(C(=O)CC2C(=O)N(C)C(=O)N(C)C2=O)cc1`, the figure is 6.25%; as for `CC(=O)Nc1ccccc1C(=O)OCC(=O)c1cccc2ccccc12`, 0.9%; as for `COc1cc(Cn2c(N)c(C(=O)NCc3ccco3)c3nc4ccccc4nc32)cc(OC)c1OC`, 7.01%.

`CCOC(=O)C1SC2(C(F)(F)C(F)F)CC1(O)c1c(c(OC)c3occc3c1OC)O2` (stereo not given): the inhibition was 33.6% (active). As for `COc1ccc(C(=O)C2CN(C)CC2C(=O)c2ccc(OC)cc2)cc1` (stereo not given), the figure is 20.5%; as for `CC[N+](CC)(CC)CCCCCCCCCC[N+](CC)(CC)CC`, -4.82%; as for `CC(=O)c1c(O)n(C2CCCCCC2)c(=O)[nH]c1=O`, 19.8%. As for `Cn1c(O)c(C=NCCCC(=O)O)c(=O)n(C)c1=O`, the figure is 2.29%; as for `Cc1nc2ccccn2c1P(=S)(N1CCCCC1)N1CCCCC1`, 49.1% (active); as for `O=[N+]([O-])c1ccc(C2C3C(c4ccccc4)=NC4(CCCCC4)N32)cc1` (stereo not given), 18%. As for `O=C(c1cc2nc(-c3ccccc3)cc(-c3ccccc3)n2n1)N1CCC2(CC1)OCCO2`, the figure is 29.5%; as for `OC(CNC1CCCCC1)c1ccccc1` (stereo not given), 5.79%; as for `CC(=O)c1ccc(OC(NC(=O)Cc2ccccc2)C(Cl)(Cl)Cl)cc1` (stereo not given), 4.53%. As to `CCC(=NCCc1ccccc1)c1c(O)n(C2CCCCC2)c(=O)[nH]c1=O`, the inhibition was 70.8% (active). To `Cc1ccc(Cn2c(C)c3cnn(CC(=O)N4CCC5(CC4)OCCO5)c(=O)c3c2C)cc1` belongs -1.49%; to `O=c1c2ccccc2nc(-c2ccc(Cl)cc2Cl)n1-c1ccncc1`, 9.41%; to `CCOc1ccc(CN(CCCl)CCCl)cc1C(=O)OC`, 22.7%. As for `CCCCn1c(O)c(C(CC)=NCc2ccco2)c(=O)[nH]c1=O`, the inhibition is 16.6%. Take `COc1ccc(CCn2c(O)c(C=NCCCn3ccnc3)c(=O)[nH]c2=O)cc1OC`: the inhibition was 2.05%. To `O=C(CN1CCCCC1)Nc1ccc(Br)cc1C(=O)c1ccccc1Cl` belongs 29.2%; to `CCOP(=S)(OCC)SCOC(=O)NCC(=O)OC`, 4.53%.

As usually defined, the inhibition is the relative decrease from the control value, in per cent.
